Reference: PubChem BioAssay (Tox21)
Values joined by “and” are separate entries in the source; they are usually repeats but may differ in a detail not shown here. Identical values can stand only once. Results filed as inconclusive are left out. Some compounds were tested as several samples or in several runs, with calls that do not always agree. Active and inactive are the calls of the source. The call rests on the fitted dose curve; in most records, active means well fitted curve in the direction sought with a large enough effect in the repeat runs; inconclusive means weak or mixed curves; inactive means no such curve, though single readings can be large; an effect the other way counts as inactive or inconclusive.

How the values were obtained:
[1] = qHTS RealTime-Glo MT Cell Viability Assay in HepG2 cells - 40 hour (AID 1224870); settings: RealTime-Glo luminescence; series mostly up to 76.8 µM; further: nearly all actives have a fitted effect of over 50% in size
In short: (§1)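 HepG2 cells (600/well) mixed with RealTime-Glo MT reagent, settled 5 h at 37 C/5% CO2 before compound addition. Nonlytic NanoLuc luminescence from viable-cell prosubstrate reduction read repeatedly during 40 h treatment at 37 C.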

[2] = A CellTox Green Cytotoxicity Assay to monitor cytotoxicity in HEK293 cells - 40 hour (AID 1224871); settings: CellTox Green fluorescence; series mostly up to 76.8 µM; further: nearly all actives have a fitted effect of over 45% in size; further: potency means the concentration at half of the fitted maximal effect
In short: (§2)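 Each value comes from one timepoint of a single continuous run in which HEK293 cells with CellTox Green were exposed to compound for up to 40 h at 37 C, dye fluorescence rising with cell death.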

[3] = qHTS RealTime-Glo MT Cell Viability Assay in HEK293 cells - 16 hour (AID 1224872); settings: RealTime-Glo luminescence; series mostly up to 76.8 µM; further: top concentration of the series differs between compounds; nearly all actives have a fitted effect of over 50% in size
In short: (§3)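 HEK293 cells seeded with NanoLuc/prosubstrate reagent, rested 5 h at 37 C, then dosed and kept at 37 C up to 40 h. Nonlytic real-time luminescence from viable cells read at 0, 8, 16, 24, 32 and 40 h.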

[4] = qHTS RealTime-Glo MT Cell Viability Assay in HepG2 cells - 8 hour (AID 1224873); settings: RealTime-Glo luminescence; series mostly up to 76.8 µM; further: nearly all actives have a fitted effect of over 55% in size
In short: as §1

[5] = qHTS RealTime-Glo MT Cell Viability Assay in HEK293 cells - 40 hour (AID 1224874); settings: RealTime-Glo luminescence; max response: stronger effect = lower value; further: nearly all actives have a fitted effect of over 50% in size; further: potency means the concentration at half of the fitted maximal effect
In short: (§4)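 qHTS format; HEK293 cells with NanoLuc/prosubstrate reagent, 37 C/5% CO2 for 5 h pre-dosing; compounds 23 nL in DMSO; luminescence at each time point reflects viable cells.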

[6] = A CellTox Green Cytotoxicity Assay to monitor cytotoxicity in HEK293 cells - 24 hour (AID 1224875); settings: CellTox Green fluorescence; series mostly up to 76.8 µM; further: nearly all actives have a fitted effect of over 45% in size
In short: as §2

[7] = A CellTox Green Cytotoxicity Assay to monitor cytotoxicity in HepG2 cells - 16 hour (AID 1224876); settings: CellTox Green fluorescence; series mostly up to 76.8 µM; further: nearly all actives have a fitted effect of over 45% in size
In short: (§5)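 Continuous culture of HepG2 cells with a membrane-impermeant DNA dye; rising fluorescence marks dead cells. Compound exposure lasted up to 40 h at 37 C, with reads every 8 h from 0 h.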

[8] = qHTS RealTime-Glo MT Cell Viability Assay in HepG2 cells - 32 hour (AID 1224877); settings: RealTime-Glo luminescence; series mostly up to 76.8 µM; further: nearly all actives have a fitted effect of over 55% in size
In short: (§6)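 HepG2 cells (600/well) were dispensed with RealTime-Glo reagents, incubated 5 h at 37 °C, then treated with compounds in DMSO for up to 40 h. Nonlytic NanoLuc luminescence reflecting viable cells was read at each stated time point.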

[9] = A CellTox Green Cytotoxicity Assay to monitor cytotoxicity in HepG2 cells - 24 hour (AID 1224878); settings: CellTox Green fluorescence; series mostly up to 76.8 µM; further: nearly all actives have a fitted effect of over 45% in size
In short: as §5

[10] = A CellTox Green Cytotoxicity Assay to monitor cytotoxicity in HepG2 cells - 40 hour (AID 1224879); settings: CellTox Green fluorescence; series mostly up to 76.8 µM; further: nearly all actives have a fitted effect of over 40% in size; further: potency means the concentration at half of the fitted maximal effect
In short: as §5

[11] = qHTS RealTime-Glo MT Cell Viability Assay in HEK293 cells - 0 hour (AID 1224880); settings: RealTime-Glo luminescence; series mostly up to 76.8 µM
In short: as §4

[12] = A CellTox Green Cytotoxicity Assay to monitor cytotoxicity in HEK293 cells - 32 hour (AID 1224881); settings: CellTox Green fluorescence; series mostly up to 76.8 µM; further: nearly all actives have a fitted effect of over 40% in size
In short: as §2

[13] = A CellTox Green Cytotoxicity Assay to monitor cytotoxicity in HepG2 cells - 0 hour (AID 1224882); settings: CellTox Green fluorescence; series mostly up to 76.8 µM; further: nearly all actives have a fitted effect of over 35% in size
In short: as §5

[14] = A CellTox Green Cytotoxicity Assay to monitor cytotoxicity in HepG2 cells - 32 hour (AID 1224883); settings: CellTox Green fluorescence; series mostly up to 76.8 µM; further: nearly all actives have a fitted effect of over 50% in size
In short: as §5

[15] = A CellTox Green Cytotoxicity Assay to monitor cytotoxicity in HEK293 cells - 8 hour (AID 1224884); settings: CellTox Green fluorescence; series mostly up to 76.8 µM; further: nearly all actives have a fitted effect of over 35% in size
In short: as §2

[16] = qHTS RealTime-Glo MT Cell Viability Assay in HepG2 cells - 16 hour (AID 1224885); settings: RealTime-Glo luminescence; series mostly up to 76.8 µM; further: nearly all actives have a fitted effect of over 50% in size
In short: as §6

[17] = qHTS RealTime-Glo MT Cell Viability Assay in HEK293 cells - 24 hour (AID 1224886); settings: RealTime-Glo luminescence; series mostly up to 76.8 µM
In short: as §3

[18] = qHTS RealTime-Glo MT Cell Viability Assay in HEK293 cells - 8 hour (AID 1224887); settings: RealTime-Glo luminescence; series mostly up to 76.8 µM
In short: as §4

[19] = A CellTox Green Cytotoxicity Assay to monitor cytotoxicity in HEK293 cells - 16 hour (AID 1224888); settings: CellTox Green fluorescence; series mostly up to 76.8 µM; further: nearly all actives have a fitted effect of over 35% in size
In short: as §2

[20] = qHTS RealTime-Glo MT Cell Viability Assay in HepG2 cells - 0 hour (AID 1224889); settings: RealTime-Glo luminescence; series mostly up to 76.8 µM; further: nearly all actives have a fitted effect of over 50% in size
In short: as §6
On the % scale 0 is the no-effect control and ±100 the full control effect.

CN(C)C(=O)Nc1cccc(C(F)(F)F)c1
inactive: outcome [1] | Potency [2] | outcome [3] | outcome [4] | max response [5] -22.8% and -6.94% | Potency [6] | Potency [7] | outcome [8] | Potency [9] | Potency [10] | outcome [11] | Potency [12] | Potency [13] | Potency [14] | Potency [15] | outcome [16] | outcome [17] | outcome [18] | Potency [19] | outcome [20]

Oc1ccc(Cl)cc1
inactive: outcome [1] | Potency [2] | outcome [3] | outcome [4] | max response [5] 3.34% and 1.68% and 3.82% | Potency [6] | Potency [7] | outcome [8] | Potency [9] | Potency [10] | outcome [11] | Potency [12] | Potency [13] | Potency [14] | Potency [15] | outcome [16] | outcome [17] | outcome [18] | Potency [19] | outcome [20]

CCCCC(CC)C(=O)Cl (stereo unspecified)
inactive: outcome [1] | Potency [2] | outcome [3] | outcome [4] | max response [5] 14.8% and -0.733% | Potency [6] | Potency [7] | outcome [8] | Potency [9] | Potency [10] | outcome [11] | Potency [12] | Potency [13] | Potency [14] | Potency [15] | outcome [16] | outcome [17] | outcome [18] | Potency [19] | outcome [20]

Nc1ccc([As](=O)(O)O)cc1
inactive: outcome [1] | Potency [2] | outcome [3] | outcome [4] | max response [5] 6.3% and -4.26% and 1.01% | Potency [6] | Potency [7] | outcome [8] | Potency [9] | Potency [10] | outcome [11] | Potency [12] | Potency [13] | Potency [14] | Potency [15] | outcome [16] | outcome [17] | outcome [18] | Potency [19] | outcome [20]

CCSC(=O)N1CCCCCC1
active: Potency [5] 12 µM
inactive: outcome [1] | Potency [2] | outcome [3] | outcome [4] | max response [5] 3.34% | Potency [6] | Potency [7] | outcome [8] | Potency [9] | Potency [10] | outcome [11] | Potency [12] | Potency [13] | Potency [15] | outcome [16] | outcome [17] | outcome [18] | Potency [19] | outcome [20]

COc1nc(NC(C)C)nc(NC(C)C)n1
inactive: outcome [1] | Potency [2] | outcome [3] | outcome [4] | max response [5] -0.66% and 0.377% | Potency [6] | Potency [7] | outcome [8] | Potency [9] | Potency [10] | outcome [11] | Potency [12] | Potency [13] | Potency [14] | Potency [15] | outcome [16] | outcome [17] | outcome [18] | Potency [19] | outcome [20]

COS(=O)(=O)OC
inactive: outcome [1] | Potency [2] | outcome [3] | outcome [4] | max response [5] 1.63% and 22.3% | Potency [6] | Potency [7] | outcome [8] | Potency [9] | Potency [10] | outcome [11] | Potency [12] | Potency [13] | Potency [14] | Potency [15] | outcome [16] | outcome [17] | outcome [18] | Potency [19] | outcome [20]

COc1cc(-c2ccc(N)c(OC)c2)ccc1N
inactive: outcome [1] | Potency [2] | outcome [3] | outcome [4] | max response [5] -23.4% and -26.2% | Potency [6] | Potency [7] | outcome [8] | Potency [9] | Potency [10] | outcome [11] | Potency [12] | Potency [13] | Potency [14] | Potency [15] | outcome [16] | outcome [17] | outcome [18] | Potency [19] | outcome [20]
active: Potency [5] 37.1 µM

CC(C)CCCCCCOC(=O)c1ccccc1C(=O)OCCCCCCC(C)C
inactive: outcome [1] | Potency [2] | outcome [3] | outcome [4] | max response [5] 12.6% and 8.04% and 6.43% | Potency [6] | Potency [7] | outcome [8] | Potency [9] | Potency [10] | outcome [11] | Potency [12] | Potency [13] | Potency [14] | Potency [15] | outcome [16] | outcome [17] | outcome [18] | Potency [19] | outcome [20]

C[C@]12CC[C@H](O)CC1=CC[C@@H]1[C@@H]2CC[C@]2(C)C(=O)CC[C@@H]12
inactive and 43.6 µM (active): Potency [2]
49 µM (active) and inactive: Potency [10]
inactive: outcome [1] | outcome [3] | outcome [4] | max response [5] -15.5% | Potency [6] | Potency [7] | outcome [8] | Potency [9] | outcome [11] | Potency [12] | Potency [13] | Potency [14] | Potency [15] | outcome [16] | outcome [17] | outcome [18] | Potency [19] | outcome [20]

O=P1(NCCCl)OCCCN1CCCl (stereo unspecified)
inactive: outcome [1] | Potency [2] | outcome [3] | outcome [4] | max response [5] 0.555% and 9.01% and 5.36% | Potency [6] | Potency [7] | outcome [8] | Potency [9] | Potency [10] | outcome [11] | Potency [12] | Potency [13] | Potency [14] | Potency [15] | outcome [16] | outcome [17] | outcome [18] | Potency [19] | outcome [20]

CC(=O)C1CCOC1=O (stereo unspecified)
inactive: outcome [1] | Potency [2] | outcome [3] | outcome [4] | max response [5] 3.16% and 1.64% | Potency [6] | Potency [7] | outcome [8] | Potency [9] | Potency [10] | outcome [11] | Potency [12] | Potency [13] | Potency [14] | Potency [15] | outcome [16] | outcome [17] | outcome [18] | Potency [19] | outcome [20]
